According to PubChem BioAssay (NCI):
About 83,000 compounds went through this panel and 20% of them were active in at least one assay; those are over-represented in the sample as a whole.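 96-well plates, one dose, 48 hours. Percent growth reported; active if below 10.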 Values without a mark were called inactive. Active and inactive are the calls of the source.

Tests used:
Assay in all cases: NCI-60 one-dose screen, 48 h (100 = growth as untreated, 0 = no growth, -100 = all killed)
Details in all cases: 10 µM unless noted
NCI-H23 lung = tested on: NCI-H23 lung
NCI-H226 lung = tested on: NCI-H226 lung
NCI-H322M lung = tested on: NCI-H322M lung
HOP-62 NSCLC = tested on: HOP-62 NSCLC
NCI-H460 lung = tested on: NCI-H460 lung
NCI-H522 lung = tested on: NCI-H522 lung
A549/ATCC NSCLC = tested on: A549/ATCC NSCLC
786-0 renal = tested on: 786-0 renal
COLO 205 colon = tested on: COLO 205 colon
DU-145 prostate = tested on: DU-145 prostate
K-562 leukemia = tested on: K-562 leukemia
MALME-3M melanoma = tested on: MALME-3M melanoma
MDA-MB-231 breast = tested on: MDA-MB-231 breast
RXF 393 renal = tested on: RXF 393 renal
SF-268 CNS = tested on: SF-268 CNS
SF-295 CNS = tested on: SF-295 CNS
SF-539 CNS = tested on: SF-539 CNS
UACC-257 melanoma = tested on: UACC-257 melanoma
M14 melanoma = tested on: M14 melanoma

Compound	growth (NCI-H23 lung)	growth (NCI-H226 lung)	growth (NCI-H322M lung)	growth (HOP-62 NSCLC)	growth (NCI-H460 lung)	growth (NCI-H522 lung)	growth (A549/ATCC NSCLC)	growth (786-0 renal)	growth (COLO 205 colon)	growth (DU-145 prostate)	growth (K-562 leukemia)	growth (MALME-3M melanoma)	growth (MDA-MB-231 breast)	growth (RXF 393 renal)	growth (SF-268 CNS)	growth (SF-295 CNS)	growth (SF-539 CNS)	growth (UACC-257 melanoma)	growth (M14 melanoma)
CS(=O)(=O)c1ccc(C(=O)N/N=C/c2ccc3c(c2)OCO3)cc1	96.9%	91.1%	96.2%	96.8%	107%	86%	67.7%	102%	110%	108%	85.5%	105%	107%	120%	104%	101%	105%	59.1%	106%
Cc1nn(-c2cccc(Cl)c2)c(C)c1N=Nc1ccc(Br)cc1	96.9%	101%	102%	86.9%	103%	68.6%	66.1%	89.7%	102%	101%	89.2%	95.1%	93.1%	110%	96.5%	91.8%	90.7%	53.2%	95.6%
COc1cccc(N2CCN(c3ncnc4cc[nH]c34)CC2)c1	42.8%	55.1%	94%	34.2%	66.9%	51.5%	60.2%	70.9%	88.2%	90.6%	37.7%	75.1%	84.4%	99.3%	90.7%	44.2%	72.8%	47.5%	58.2%
CC(=O)c1ccc(N2C(=O)c3ccc(Oc4ccccc4)cc3C2=O)cc1	101%	98.8%	106%	99.9%	105%	93.1%	109%	108%	116%	103%	119%	106%	113%	112%	100%	81.1%	107%	118%	98.8%
O=[N+]([O-])c1ccc(N/N=C/c2ccccc2O)nc1	33.9%	83.3%	39.6%	32.7%	15%	9.71% (active)	31.4%	21.8%	14.6%	48.7%	21.9%	78.5%	52.3%	38.1%	40.1%	35.2%	42.9%	32%	29.5%
CCN(CC)CCCC(C)Nc1ccnc2ccc(Oc3ccccc3)cc12 (centres undefined)	90.6%	120%	72%	86.6%	95.2%	36.2%	81.6%	72.3%	41.4%	88.6%	13.7%	-38.6% (active)	42.5%	24.5%	66.2%	93.7%	-41.3% (active)	-54.1% (active)	-58% (active)
NNC(=O)CSc1nc2scc(-c3ccccc3)c2c(=O)n1-c1ccccc1	101%	84%	122%	91.4%	110%	91.4%	115%	86.8%	107%	111%	89.9%	155%	86.6%	-50.2% (active)	85.6%	144%	96.5%	129%	112%
C=CCN(CC#N)CC=C	106%	95.5%	106%	98.5%	115%	97.7%	101%	107%	113%	112%	102%	109%	111%	112%	114%	108%	102%	99.5%	102%
CCN(CC)c1ccc(/C=N/NC(=O)C[N+](C)(C)C)cc1	99.4%	98.9%	115%	99.2%	110%	100%	100%	101%	111%	113%	54.3%	92.6%	119%	112%	110%	109%	110%	104%	110%
O=C(O)C(CCc1ccccc1)NCc1ccccc1 (centres undefined)	94.9%	106%	103%	93.3%	116%	87%	99.7%	100%	97.3%	95.7%	113%	89.8%	91.4%	128%	98.4%	103%	89.8%	99.4%	79.6%
CCN(CC)CC(=O)Nc1c(C)cc(C(=O)NN)cc1C	94.8%	99.7%	89.1%	88.5%	105%	105%	106%	106%	95.4%	96.8%	94.9%	73.9%	103%	110%	93.9%	105%	100%	100%	96.2%
CCN1C(=O)N(CC)C2C1NN=c1s/c(=C\c3ccco3)c(=O)n12 (centres undefined)	37.3%	60%	42.5%	28.2%	12.9%	-9.98% (active)	25%	25%	-19.8% (active)	3.04% (active)	11.5%	55.8%	43%	-2.28% (active)	44%	8.2% (active)	-1.22% (active)	63%	5.24% (active)
c1cc(C2CCCCC2)ccc1-c1cnc2nonc2n1	38.7%	47.5%	50.1%	18.5%	14.4%	-2.99% (active)	34.6%	13.5%	2.48% (active)	13.8%	5.7% (active)	48.8%	18.6%	-3.18% (active)	32%	28.3%	0.0756% (active)	42.6%	-16.7% (active)
COc1ccc(C(=O)N2N=C(c3ccc(F)cc3)CC2c2cn(-c3ccccc3)nc2-c2ccccc2)cc1 (centres undefined)	51%	91.2%	80%	40.5%	53.3%	52.4%	41.1%	69.6%	57%	57.5%	40.3%	73.7%	60.2%	73.7%	70.1%	65.1%	85.7%	78.6%	55%
COC1(OC)C2(Cl)CCC1(Cl)C(Cl)=C2Cl	99.4%	98.2%	100%	129%	106%	97%	95.6%	102%	128%	108%	110%	99.4%	106%	107%	106%	105%	101%	93.2%	96.9%
O=C(C(=O)N1CCCC1)c1cn(CCCn2cc(C(=O)C(=O)N3CCCC3)c3cc(Br)ccc32)c2ccc(Br)cc12	80.3%	85.9%	82.3%	56.1%	53.4%	62%	57.8%	71.4%	106%	62.3%	81.9%	58.1%	82.1%	82.8%	53.7%	-22.4% (active)	69.5%	76.4%	89.2%
